The supplement of paper PMC10338343
± gives the standard deviation.

Test system: MILI (PIWIL2) piRISC loaded with L1MC piRNA (26 nt)
Test: pre-steady-state target cleavage rate (min^-1); guide: L1MC piRNA 5'p-UAACUAAAUACUAUGCAAGCUGUAGG; MIWI and MILI are mouse PIWI proteins and EfPiwi is from a freshwater sponge; tags in brackets are library labels; higher = faster piRNA-guided slicing of the target
Summary of the method: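 In this Cleave-'n-Seq assay, uncleaved targets were sequenced and normalised to depth and to weakly complementary targets. They came from a transcribed, DNA-blocked target RNA library […] mixed with 1 nM active affinity-purified piRISC carrying one synthetic guide, with or without 500 nM GTSF1 partner protein, in HEPES–potassium acetate buffer at 33 °C for 0–8 or 0–960 min. After three trials were pooled and k3 was capped at 0.0001 min^-1, the pre-steady-state cleavage rate was obtained from a burst-and-steady-state fit.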

[1] = auxiliary factor: 500 nM mouse GTSF1
[2] = auxiliary factor: none (no GTSF1)
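Note: 1 nM active piRISC with 0.1 nM target library at 33 °C single turnover.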

Row | Sequence | pre-steady-state target cleavage rate [1] | pre-steady-state target cleavage rate [2]
1 | UCCUGGAUGUCCUUGCAUAGGUAUUUAGUUA | 0.00785 ± 0.0038 | 0.00689 ± 0.0025
2 | UCCUGGAUCAGCAUGCAUAGUAUUUUGUUA | 0.16 ± 0.021 | 0.00405 ± 0.0024
3 | UCCUGCUACAGCUUGCAUAGUCAUUUAGUUA | 0.0225 ± 0.0089 | 0.00473 ± 0.002
4 | UCCUGGAUGUCGUUGCUUAGUUUUUAGUUA | 0.00856 ± 0.0044 | 0.00646 ± 0.0025
5 | UCCUGGAUCAGCUUGCAUAGUAUUUACUUA | 0.0636 ± 0.008 | 0.00403 ± 0.0024
6 | UCCUGGAUGUCCUUGCAUAGUAUAUAGUUA | 0.149 ± 0.026 | 0.00505 ± 0.0026
7 | UCCUGGAUGUCGUUGCAUAGUAUUUGGUUA | 0.145 ± 0.031 | 0.00722 ± 0.003
8 | UCCUGGAACAGCUUGCAUAGUAUUUAGUGA | 0.229 ± 0.027 | 0.00433 ± 0.0025
9 | UCCUGGAUGAGCUUGCAUAGUAUUUAUGUUA | 0.102 ± 0.021 | 0.00381 ± 0.0034
10 | UCCUGGAUGAGCUUGCUUACUAUUUAGUUA | 0.0357 ± 0.0051 | 0.00365 ± 0.0025
11 | UCCUGGAUCACGAUGCAUAGUAUUUAGUUA | 0.134 ± 0.013 | 0.00516 ± 0.0028
12 | UCCUGGAACAGCUUCGUUAGUAUUUAGUUA | 0.181 ± 0.013 | 0.00414 ± 0.0022
13 | UCCUGGUACAGGUUGCAUUGUAUUUAGUUA | 0.175 ± 0.023 | 0.0117 ± 0.0031
14 | UCCUGGAUGAGCUUAGCAUAGUAUUUAGUUA | 0.217 ± 0.016 | 0.0041 ± 0.0027
15 | UCCUGGAUGUCCAUGGAUAGUAUUUAGUUA | 0.0252 ± 0.0073 | 0.00317 ± 0.0025
16 | UCCUGGAUGAGCUUGCUUAGUAUUUUGUUA | 0.138 ± 0.021 | 0.00587 ± 0.0022
17 | UCCUGGAUGUCCUUGGAUAGUAUUAAGUUA | 0.207 ± 0.037 | 0.00484 ± 0.0024
18 | UCCUCGAUCAGCUUGCAUAGUAUUUAGUAA | 0.269 ± 0.017 | 0.00809 ± 0.0023
19 | UCCUGGAUGUCGAUGCAUAGUUUAUAGUUA | 0.00501 ± 0.0045 | 0.00379 ± 0.0026
20 | UCCUGGAUGUGCAUGCAUAGUAUUUUGUUA | 0.0798 ± 0.018 | 0.00327 ± 0.0032
21 | UCCUGGAUGUGCUAGGAUAGUAUUUAGUUA | 0.103 ± 0.014 | 0.00564 ± 0.0022
22 | UCCUGCUACAGCUUCGCAUAGUAUUUAGUUA | 0.268 ± 0.019 | 0.00637 ± 0.0021

Row | Sequence | pre-steady-state target cleavage rate [1] | pre-steady-state target cleavage rate [2]
23 | UCCUGGAUGUGCUUGCAAAGUAUUUAGUAA | 0.033 ± 0.0074 | 0.00287 ± 0.0025
24 | UCCUGGAUGUGCUAGCUUAGUAUUUAGUUA | 0.0596 ± 0.0098 | 0.00453 ± 0.0023
25 | UCCUGGUACGCUUGCAUAGUAUUUAGUUA | 0.222 ± 0.034 | 0.0143 ± 0.0047
26 | UCCUGGUACAGCUAGCAUACUAUUUAGUUA | 0.126 ± 0.026 | 0.00435 ± 0.0028
27 | UCCUGGAUGUGCUUGCAGAGUAUUUAGUUA | 0.0463 ± 0.009 | 0.00711 ± 0.0023
28 | UCCUGGAUGUCGUUGCAUAGUUUUUAGUUA | 0.00524 ± 0.0046 | 0.00595 ± 0.0026
29 | UCCUGCUACAGCUUGCAUAGUAUUUAGUUU [g2:g25:cont:t1U] | 0.315 ± 0.022 | 0.0127 ± 0.0035
30 | UCCUGGAACAGCUUCCUUAGUAUUUAGUUA | 0.214 ± 0.018 | 0.00562 ± 0.002
31 | UCCUGGAUGUCGAUGCAUAGUAGUUUAGUUA | 0.0201 ± 0.005 | 0.00577 ± 0.0027
32 | UCCUGGAUGUGCUUGCAUAGUAUUUAGUGUA | 0.101 ± 0.015 | 0.00366 ± 0.0034
33 | UCCUGCUACAAGCUUGCAUAGUAUUUAGUUA | 0.157 ± 0.015 | 0.00805 ± 0.002
34 | UCCUGGAUGUCGAUGGCAUAGUAUUUAGUUA | 0.0677 ± 0.014 | 0.00792 ± 0.003
35 | UCCUGGAUGUGCAUGCAUAGUUUUUAGUUA | 0.01 ± 0.0069 | 0.00641 ± 0.003
36 | UCCUGGUACAGCUUGCAUAGUAUUUCAGUUA | 0.21 ± 0.078 | 0.00397 ± 0.0039
37 | UCCUGGAUGUCCAUGCAUAGUUUUUAGUUA | 0.0166 ± 0.0043 | 0.00362 ± 0.0023
38 | UCCUGGAUGUCCUUGCAUAGAUUUUAGUUA | 0.0121 ± 0.0046 | 0.00402 ± 0.0018
39 | UCCUGGUAGAGCUUGCAUUGUAUUUAGUUA | 0.18 ± 0.015 | 0.00645 ± 0.0026
40 | UCCUGCUACAGCUUGUAUAGUAUUUAGUUA | 0.255 ± 0.015 | 0.00693 ± 0.0021
41 | UCCUGGAUGAGCUUGGAUAGUAUUUAGUAA | 0.178 ± 0.027 | 0.00491 ± 0.0023
42 | UCCUGGAACAGGUUGCUUAGUAUUUAGUUA | 0.253 ± 0.015 | 0.0109 ± 0.0031
43 | UCCUGCAAGAGCUUGCAUAGUAUUUAGUUA | 0.292 ± 0.025 | 0.00624 ± 0.0028
44 | UCCUGGUACAGUCUUGCAUAGUAUUUAGUUA | 0.254 ± 0.033 | 0.0122 ± 0.0047

Row | Sequence | pre-steady-state target cleavage rate [1] | pre-steady-state target cleavage rate [2]
45 | UCCUGGAUGUCGUUGCAUAUUAUUUAGUUA | 0.0246 ± 0.0061 | 0.00364 ± 0.0023
46 | UCCUGGAUGUCCUUGAUAGUAUUUAGUUA | 0.00551 ± 0.0039 | 0.00337 ± 0.0019
47 | UCCUGGAUGUGCUUGCAUAGUAUUCUAGUUA | 0.193 ± 0.045 | 0.00428 ± 0.0034
48 | UCCUGGAUGAGGUUGCAUAGUAUUUAGUAA | 0.0985 ± 0.018 | 0.004 ± 0.0027
49 | UCCUGGAUGUCGUUGCAUAGUAUGUUAGUUA | 0.203 ± 0.042 | 0.00861 ± 0.0031
50 | UCCUGGAUCAGCUUGCAUAGUUAUUUAGUUA | 0.00888 ± 0.004 | 0.00454 ± 0.0027
51 | UCCUGGAUGUGCUUGCAUUGUAUUAAGUUA | 0.0663 ± 0.014 | 0.00354 ± 0.0033
52 | UCCUGGUACAGCUUGGAUAGUAUUAAGUUA | 0.174 ± 0.038 | 0.00474 ± 0.0033
53 | UCCUGGUACAGCUUGCAUAGUUUUUAGUUA | 0.0505 ± 0.013 | 0.00579 ± 0.0038
54 | UCCUGGUACAGGUUGCAUAGUUUUUAGUUA | 0.039 ± 0.011 | 0.00732 ± 0.0043
55 | UCCUGGAUCAGCUUGCAUAGUAUUUAAGUUA | 0.251 ± 0.025 | 0.0108 ± 0.0029
56 | UCCUGGAUGUGGUUGCAUAGAAUUUAGUUA | 0.0151 ± 0.0063 | 0.00318 ± 0.0028
57 | UCCUGGAUGUGCUUGGAUAGUUUUUAGUUA | 0.00761 ± 0.0046 | 0.00414 ± 0.0024
58 | UCCUGGAUGUGCUUCCUUAGUAUUUAGUUA | 0.0394 ± 0.0077 | 0.00557 ± 0.0022
59 | UCCUGGAUGUCGAUGCAUAGUGAUUUAGUUA | 0.00445 ± 0.0044 | 0.00429 ± 0.0023
60 | UCCUGGAUGUCGAAGCAUAGUAUUUAGUCA | 0.0245 ± 0.0057 | 0.00315 ± 0.0019
61 | UCCUGGAUGAGCAUGCAUACUAUUUAGUUA | 0.0556 ± 0.011 | 0.00656 ± 0.0024
62 | UCCUGGAUGUCGAUGCAUAGUAUGUUAGUUA | 0.0347 ± 0.0076 | 0.00559 ± 0.0031
63 | UCCUGGAUCAGCUAGCAUUGUAUUUAGUUA | 0.107 ± 0.014 | 0.00287 ± 0.0024
64 | UCCUGGAUGUGGUUGCAUACUAUUUAGUUA | 0.0175 ± 0.0072 | 0.00525 ± 0.0036
65 | UCCUGGAACAGCAACCAUAGUAUUUAGUUA | 0.152 ± 0.018 | 0.00431 ± 0.0018
66 | UCCUGGAUCAGCAUGCAUAGUAUUUACUUA | 0.126 ± 0.016 | 0.00358 ± 0.0024
